Compounds without any hit were thinned out: in the full panel of roughly 83,000, 20% have a hit.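 Testing used 96-well plates and a 48-hour single-concentration exposure. Example: -40 means 40% of the starting cells died.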 Values without a mark were called inactive. Calls of active or inactive are those of the source. Rule for the calls: active = growth percent below 10; inactive = the rest.
Columns and labels:
Test in all cases: NCI-60 one-dose screen, 48 h (100 = growth as untreated, 0 = no growth, -100 = all killed)
Conditions in all cases: 10 µM unless noted
[1] = tested on: NCI-H23 lung
[2] = tested on: NCI-H226 lung
[3] = tested on: HOP-62 NSCLC
[4] = tested on: NCI-H460 lung
[5] = tested on: HOP-92 NSCLC
[6] = tested on: NCI-H522 lung
[7] = tested on: A549/ATCC NSCLC
[8] = tested on: 786-0 renal
[9] = tested on: COLO 205 colon
[10] = tested on: NCI-H322M lung

Compound	growth [1]	growth [2]	growth [3]	growth [4]	growth [5]	growth [6]	growth [7]	growth [8]	growth [9]	growth [10]
CCN(CCNc1cc(OC)cc2cccnc12)CCc1ccccc1	78.1%	86.2%	64.9%	86%	77.2%	63.7%	74.4%	87.2%	68.8%	
C/C(=C(/c1ccccc1)c1ccc(OCC(O)CN2CCOCC2)cc1)c1ccccc1 (centres undefined)	101%	96.6%	90.1%	92.6%	80.2%	73.3%	87.2%	67.1%	69.4%	
CCCNC(=O)Oc1ccc(/C(=C(\C)c2ccccc2)c2ccc(OCCN3CCCCC3)cc2)cc1	79.4%	89.5%	81.9%		80.7%		62.2%	35.8%	38%	83.3%
CC(=O)[C@@H]1CC[C@]2(C(N)=O)CC[C@]3(C)[C@H](CC[C@@H]4[C@@]5(C)CCC(=O)C(C)(C)[C@@H]5CC[C@]43C)[C@@H]12	95.1%	102%	92%	101%	103%		96.3%	89.6%	102%	
COC(=O)C(c1ccccc1)C(CC(=O)c1ccccc1)c1ccccc1 (centres undefined)	78.3%	75.1%	91.4%	109%	62.6%	61.9%	95.4%	106%	105%	
CC(=O)OC1CCC2(C)C(CCC3C4CC=C(C(C)=O)C4(C)OC(=O)CC32)C1 (centres undefined)	34.7%	45%	61%	78.1%	-21.2% (active)	-81.1% (active)	59.1%	64%	2.72% (active)	
CCOC(=O)Oc1c(OC)cc(C(=O)O[C@@H]2C[C@@H]3CN4CCc5c([nH]c6cc(OC)ccc56)[C@H]4C[C@@H]3[C@H](C(=O)OC)[C@H]2OC)cc1OC	74.9%	102%	97.9%		19%	73.8%	41.8%	78.7%	88.9%	
O=C(Nc1ccc2cc3ccc(NC(=O)NC4CCCCC4)cc3nc2c1)NC1CCCCC1	87.5%	97.7%	89.2%	103%	99.8%	103%	101%	60.1%	100%	
NC(=O)c1cccc(-c2cc(C(N)=O)ccc2Cl)c1	43.3%	69.1%	35.9%	98.2%	52%	23.4%	85%	48.7%	33.5%	
COc1ccc(Nn2c(SCC(=O)Nc3nc(-c4ccc(Cl)cc4)cs3)nc(C)c2C)cc1	31.9%	60.5%	100%	39.3%	38.6%	66.2%	44%	59.5%	77.5%	
Cc1cc(C)c(C=O)c(C)c1	101%	95.2%	72.4%	106%	86.4%	82.7%	72.1%	96.2%	107%	
CCCCCCNC(=O)Oc1ccc(/C(=C(/CC)Cc2ccccc2)c2ccc(OCCN(CC)CC)cc2)cc1	88%	89.3%	88.8%	-41.3% (active)	42.3%	74.5%	56.2%	63.7%	-48.6% (active)	
Cc1ccc(C(=O)Nc2ccccc2C(=O)N/N=C(\c2ccccc2)c2ccccn2)cc1	32.6%	30.3%	14.5%	5.43% (active)	52.7%	24.1%	17.2%	-17.1% (active)	14.1%	
CCCCCN1C=C/C(=C\C(=O)N(C)c2ccc(Br)cc2)c2ccccc21	87.3%	86.3%	94.5%	105%	82.7%	82.1%	95.2%	98%	108%	
CNC(=O)NCC1OC(n2cnc3c(NC(=O)Nc4ccccc4)ncnc32)C(O[Si](C)(C)C(C)(C)C)C1O[Si](C)(C)C(C)(C)C (centres undefined)	36.3%	49%	61.7%		-2.68% (active)		23%	16.5%	-100% (active)	
Clc1ccc(C2CC(c3cccc(Nc4ccncc4)c3)=NN2c2ccccc2)cc1 (centres undefined)	84.3%	93.1%	0.979% (active)	-70.5% (active)	55.8%	-39.1% (active)	27.3%	-94.3% (active)		
CCNNC(=O)[C@@H]1[C@H](c2cc(OC)c(OC)c(OC)c2)c2cc3c(cc2[C@H](O)[C@H]1CO)OCO3	24%	-21.5% (active)	36.3%	1.59% (active)	9.16% (active)	-18.7% (active)	9.99% (active)	0.908% (active)	-63.6% (active)	
CN(Cc1ccccc1)c1nc(Cl)c(C2CC(c3ccc(Cl)cc3)=Cc3[nH][nH]c(=O)c32)s1 (centres undefined)	98.3%	97.1%	101%	92.7%	102%	89.7%	107%	89.4%	124%	
CC1CCN(C(=O)OCc2nc3nc(Cl)nc(N4CCOCC4)c3[nH]2)CC1	8.48% (active)	-73.7% (active)	46.4%	10.5%	-48.8% (active)		6.08% (active)	-79.8% (active)	-86.6% (active)	
Fc1ccc(C2CC(c3cccc(Nc4ccncc4)c3)=NN2c2ccccc2)cc1 (centres undefined)	86.3%	95.5%	49.5%	-41.9% (active)	37.1%	75.8%	43.1%	81.7%	-64.8% (active)	
Cc1ccc2[nH]c(=O)cc(-n3nncc3COc3ccc(C=O)cc3)c2c1	103%	90.3%	101%		95.6%	89.7%	103%	102%	128%	
COc1ccc(-c2nc(SCCC(C)C)nc(N/N=C(/C)c3ccc(C)cc3)c2C#N)cc1	84.5%	91.7%	93.9%	99.7%	62.2%		99.3%	102%	109%	
CCCCCCCCCCCCCCCCCCOc1ccccc1N	87.8%	97.6%	90.9%	47.6%	78.7%	3.78% (active)	25.5%	25%	46.3%	
COc1ccc(C2=C(c3ccccc3)c3ccc(OC(C)=O)cc3OC2(C)C)cc1	79.8%	86.3%	107%	84.8%	81.1%	88.8%	87.7%	101%	108%	
O=C(Nc1ccc(Cl)cc1)Nc1ccc(Cl)c(Cl)c1	-54.2% (active)	16.3%	40.8%	-9.05% (active)	4.68% (active)	0.643% (active)	12.6%	39.1%	-2.8% (active)	
Cc1ccc(-c2c(Br)c(OC(=O)CO[C@@H]3C[C@H](C)CC[C@H]3C(C)C)c(-c3ccc(C)cc3C)c(Br)c2OC(=O)CO[C@H]2C[C@@H](C)CC[C@@H]2C(C)C)c(C)c1	98.6%	56.2%	94.5%	105%	93.6%	79.4%	88.9%	96.8%	95.3%	
O=C(CN1CCOCC1)Nc1ccc2ncnc(Nc3ccc(Oc4cccc(C(F)(F)F)c4)c(Cl)c3)c2c1	68.8%	75%	73.9%	64.1%	53%	26%	51.2%	65.3%	76.9%	

Source: PubChem BioAssay (NCI)
